# Source: PubChem BioAssay (Tox21)
# Several values for one entry are separate records, joined by “and”; a condition that tells them apart may be missing. Identical values can stand only once. Records with an inconclusive call do not appear. A call without a number means that no potency is given here. Some structures have more than one record in an assay (separate samples or runs), and their calls can disagree. Activity calls are given as the source filed them. Unless noted, the call rests on the fitted dose curve; in most records, active means well fitted curve in the direction sought with a large enough effect in the repeat runs; inconclusive means weak or mixed curves; inactive means no such curve, though single readings can be large; an effect the other way counts as inactive or inconclusive.
# Legend:
# [1] = target: Retinoic acid receptor RXR-alpha (Homo sapiens) (UniProt P19793); assay: qHTS assay to identify small molecule agonists of the RXR signaling pathway (AID 1159527; calls by dose curve; further: nearly all actives have a fitted effect of over 35% in size)
# Retinoic acid receptor RXR-alpha (Homo sapiens), sequence (P19793 whole entry, looked up): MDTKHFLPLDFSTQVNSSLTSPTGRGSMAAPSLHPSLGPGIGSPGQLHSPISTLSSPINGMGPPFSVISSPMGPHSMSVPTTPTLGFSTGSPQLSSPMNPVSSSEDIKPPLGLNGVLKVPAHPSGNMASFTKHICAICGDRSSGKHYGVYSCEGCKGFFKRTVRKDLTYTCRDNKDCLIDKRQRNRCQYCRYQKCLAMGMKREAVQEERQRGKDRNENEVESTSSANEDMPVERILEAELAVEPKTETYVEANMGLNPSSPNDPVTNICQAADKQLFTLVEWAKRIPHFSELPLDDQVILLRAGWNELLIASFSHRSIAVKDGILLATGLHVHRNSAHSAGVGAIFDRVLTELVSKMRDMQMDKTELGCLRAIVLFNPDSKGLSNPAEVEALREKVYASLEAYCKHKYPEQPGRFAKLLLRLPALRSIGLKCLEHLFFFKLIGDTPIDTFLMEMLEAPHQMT
# Method in brief: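 Beta-lactamase reporter assay, agonist format. Engineered HEK 293T line, charcoal-stripped FBS at 2%, overnight (16 hr) exposure, fluorescence at 460 and 530 nm after 405 nm excitation.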
# [2] = qHTS assay to identify small molecule antagonists of the retinoid acid receptor (RAR) signaling pathway - cell viability counter screen (AID 1159551); further: nearly all actives have a fitted effect of over 35% in size; further: potency means the concentration at half of the fitted maximal effect
# Method in brief: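 ATP-based viability, C3RL4 cells, 6 h at 37 C with 1 uM final retinol co-added after compound; luminescence read 30 min post CellTiter-Glo, RT.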
# [3] = qHTS assay to identify small molecule antagonists of the retinoic acid receptor (RAR) signaling pathway (AID 1159552; further: nearly all actives have a fitted effect of over 50% in size; further: potency means the concentration at half of the fitted maximal effect)
# Method in brief: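 Readout: luciferase luminescence, 30 min post-reagent at RT. Setup: C3RL4 RARE reporter cells, compounds plus retinol 1 uM final, 6 hr incubation at 37 C and 5% CO2.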
# [4] = qHTS assay to identify small molecule agonists of the retinoic acid receptor (RAR) signaling pathway (AID 1159553); conditions: C3RL4 RARE luciferase reporter, agonist, 6 h; activation: at 73.3 µM (top of the series) unless noted; further: potency means the concentration at half of the fitted maximal effect
# Method in brief: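 Quantitative high-throughput format: the Tox21 10K library was tested on C3RL4 RARE-luciferase cells for 6 hr at 37 C and 5% CO2, with luminescence measured after a 30 min room-temperature reagent step.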
# [5] = qHTS assay to identify small molecule agonists of the RXR signaling pathway - cell viability counter screen (AID 1159529); further: nearly all actives have a fitted effect of over 50% in size; further: potency means the concentration at half of the fitted maximal effect
# Method in brief: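 Same-well viability check after the LiveBLAzer FRET read: CellTiter-Glo added, luminescence measured after 30 min at room temperature. Reporter HEK 293T cells had been treated with compounds for 16 hr following a 5 hr preincubation.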
# [6] = qHTS assay to identify small molecule agonists of the estrogen related receptor (ERR) signaling pathway (AID 1224820); further: potency means the concentration at half of the fitted maximal effect
# Method in brief: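 Luminescence readout (One-Glo, 30 min RT) from NTP-supplied ERR cell line exposed to compounds for 18 h at 37 C. Cells seeded 2,000 per well and pre-incubated 6 h before pin-tool compound transfer.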
# [7] = system: estrogen-related receptor alpha (ERRalpha) with PGC-1alpha coactivator, human; assay: qHTS assay to identify small molecule antagonists of the estrogen related receptor signaling pathway with the pleiotropic PPARgamma coactivator (PGC) (AID 1224821; calls by dose curve; further: nearly all actives have a fitted effect of over 50% in size; further: potency means the concentration at half of the fitted maximal effect)
# Method in brief: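 PGC/ERR reporter cells; 6 h pre-incubation 37 C/5% CO2; pin-tool compound in DMSO, 18 h 37 C; One-Glo added, 30 min RT; luminescence read. qHTS antagonist mode.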
# [8] = qHTS assay to identify small molecule antagonists of the estrogen related receptor signaling pathway with the pleiotropic PPARgamma coactivator (PGC) cell viability counter screen (AID 1224822; further: potency means the concentration at half of the fitted maximal effect)
# Text: National Center for Advancing Translational Sciences [NCATS]
# NIH Chemical Genomics Center [NCGC]
# U.S. Environmental Protection Agency [EPA]
# National Institutes of Environmental Health Sciences [NIEHS]
# National Toxicology Program [NTP]
# U.S. Food and Drug Administration [FDA]
# Estrogen related receptors (ERRs), the first orphan nuclear receptors discovered, play an important role in the control of cellular energy metabolism. ERRs are required for high-energy production in response to the environmental challenges. The pleiotropic PPARgamma coactivator (PGC) is a major partner of ERR and a key regulator in energy homeostasis. Together they have been implicated in the etiology of metabolic disorders such as Type 2 diabetes and metabolic syndrome. ERR-alpha was also identified as an adverse marker for breast cancer progression; ERR-alpha-positive tumors have a poor prognosis. To screen and to identify environmental compounds that perturb the ERR and PGC/ERR signaling pathways could provide valuable information for potential therapeutic or preventive measures in the treatment of metabolic disease. To differentiate true PGC/ERR antagonists or agonist from cytotoxic substances, the assay is multiplexed with cell viability assay.
# Tox21 Assay Protocol Summary:
# The PGC/ERR cells were dispensed at 2,000 cells/5 ul/well in 1536-well white plates using a Multidrop dispenser. After the assay plates were incubated at a 37 C/5% CO2 incubator for 6 hours, 23 nL of compounds dissolved in DMSO, positive and negative controls or DMSO only was transferred to the assay plate by a pin tool. The plates were incubated at 37 C for 17.5 hours. 1 ul/well of CellTiter-Fluor reagent was added into the assay plates using a Flying Reagent Dispenser. After 30 min incubation at 37 C/5% CO2, the fluorescence intensity in the plates was measured using a ViewLux plate reader.
# [9] = qHTS assay to identify small molecule antagonists of the estrogen related receptor (ERR) signaling pathway - cell viability counter screen (AID 1224818);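 further: viability measured after 17.5 h of compound exposure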
# Method in brief: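 Quantitative high-throughput viability counter screen in ERR cells. Compounds (DMSO) incubated 17.5 h at 37 C; read-out was CellTiter-Fluor fluorescence.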
# [10] = qHTS assay to identify small molecule antagonists of the estrogen related receptor (ERR) signaling pathway (AID 1224819; further: nearly all actives have a fitted effect of over 50% in size; further: potency means the concentration at half of the fitted maximal effect)
# Method in brief: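 ERR reporter cell line (NTP) plated at 2,000 cells/well, settled 6 h at 37C/5% CO2, then exposed to LOPAC compounds for 18 h at 37C. One-Glo luciferase luminescence read after 30 min at room temperature.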
compound,measurement,setting,value
O=[N+]([O-])c1cccc2ccccc12,Potency,[1],inactive
same,Potency,[2],inactive
same,Potency,[3],inactive
same,Potency,[4],inactive
S=C1NCCN1,Potency,[1],inactive
same,Potency,[2],inactive
same,Potency,[3],inactive
same,Potency,[4],inactive
CC(O)CCO (stereo not given),Potency,[1],inactive
same,Potency,[2],inactive
same,Potency,[3],inactive
same,Potency,[4],inactive
Nc1ccc(-c2ccc(N)c(N)c2)cc1N,Potency,[2],inactive
same,Potency,[3],inactive
same,Potency,[4],10.8 µM (active) and 8.63 µM (active)
C[C@]12CCC(=O)C[C@@H]1CC[C@@H]1[C@@H]2CC[C@]2(C)[C@@H](O)CC[C@@H]12,Potency,[5],inactive
same,Potency,[2],inactive
same,Potency,[3],42.7 µM (active) and inactive
same,Potency,[4],inactive
Oc1cc(Cl)ccc1Cl,Potency,[1],inactive
same,Potency,[2],inactive
same,Potency,[3],inactive
same,Potency,[4],inactive
CCCCCCCCC(=O)NCc1ccc(O)c(OC)c1,Potency,[5],inactive
same,Potency,[2],inactive
same,Potency,[3],inactive
CC(C)Oc1cc(-n2nc(C(C)(C)C)oc2=O)c(Cl)cc1Cl,Potency,[2],inactive
same,Potency,[4],inactive
C#C[C@]1(O)CC[C@H]2[C@@H]3CCC4=CC(=O)CC[C@]4(C)[C@H]3CC[C@@]21C,Potency,[2],inactive
same,Potency,[3],inactive
same,Potency,[4],inactive
Oc1c(Cl)c(Cl)c(Cl)c(Cl)c1Cl,Potency,[2],inactive
same,Potency,[3],inactive
same,Potency,[4],inactive
CC(C)(OOC(C)(C)c1ccccc1)c1ccccc1,Potency,[2],inactive
same,Potency,[3],inactive
same,Potency,[4],inactive
Cc1c(COC(=O)[C@@H]2[C@H](/C=C(\Cl)C(F)(F)F)C2(C)C)cccc1-c1ccccc1,Potency,[5],inactive
same,Potency,[2],inactive
same,Potency,[3],inactive
same,Potency,[4],inactive
CCOCN(C(=O)CCl)c1c(C)cccc1CC,Potency,[5],inactive
same,Potency,[2],inactive
same,Potency,[4],inactive
c1cc(OCC2CO2)ccc1Cc1ccc(OCC2CO2)cc1 (stereo not given),Potency,[5],inactive
same,Potency,[2],inactive
same,Potency,[3],inactive
same,Potency,[4],inactive
Nc1ccc(-c2ccccc2)cc1,Potency,[5],inactive
same,Potency,[2],inactive
same,Potency,[3],62.8 µM (active) and inactive
same,Potency,[4],35.3 µM (active) and 9.69 µM (active)
NNC(N)=S,Potency,[2],inactive
same,Potency,[3],inactive
CCc1cccc(CC)c1N(COC)C(=O)CCl,Potency,[2],inactive
Oc1cc(Cl)ccc1Oc1ccc(Cl)cc1Cl,Potency,[1],inactive
same,Potency,[2],31.4 µM (active)
same,Potency,[6],inactive
same,Potency,[7],inactive
same,Potency,[8],38.6 µM (active)
Nc1ccc(Cl)cc1N,Potency,[1],inactive
same,Potency,[2],inactive
same,Potency,[3],inactive
same,Potency,[4],1.6 µM (active) and 545 nM (active)
same,outcome,[9],inactive
same,Potency,[10],inactive
same,Potency,[6],5.88 µM (active)
same,Potency,[7],inactive
same,Potency,[8],inactive
CCC(=O)O[C@H]1CC[C@H]2[C@@H]3CCC4=CC(=O)CC[C@]4(C)[C@H]3CC[C@]12C,Potency,[2],inactive
same,Potency,[3],48.6 µM (active) and inactive
same,Potency,[4],inactive
CCOc1cc(C=O)ccc1O,Potency,[2],inactive
same,Potency,[3],inactive
same,Potency,[4],inactive
O=c1oc2ccccc2c(O)c1C(CC(O)c1ccc(-c2ccc(Br)cc2)cc1)c1ccccc1 (stereo not given),Potency,[2],inactive
CC(C)=CC1C(C(=O)OCc2coc(Cc3ccccc3)c2)C1(C)C (stereo not given),Potency,[2],inactive
same,Potency,[3],inactive
same,Potency,[4],inactive
CCOC(=S)S,Potency,[5],23.3 µM (active)
same,Potency,[3],inactive
O=[N+]([O-])c1ccc(O)c([N+](=O)[O-])c1,Potency,[5],12.3 µM (active)
same,Potency,[2],inactive
same,Potency,[3],inactive
same,Potency,[4],inactive
Cc1cccc(N)c1N,Potency,[5],inactive
same,Potency,[2],inactive
same,Potency,[3],inactive
same,Potency,[4],1.05 µM (active) and 2.43 µM (active)
O=P(Oc1ccccc1)(Oc1ccccc1)Oc1ccccc1,Potency,[2],inactive
Cc1cc(Cl)ccc1OCCCC(=O)O,Potency,[5],inactive
same,Potency,[2],inactive
same,Potency,[3],inactive
same,Potency,[4],inactive
O=S(=O)(Oc1ccc(Cl)cc1)c1ccc(Cl)cc1,Potency,[2],inactive
same,Potency,[3],inactive
same,Potency,[4],inactive
N[C@@H](Cc1ccc(N(CCCl)CCCl)cc1)C(=O)O,Potency,[5],inactive
same,Potency,[2],inactive
same,Potency,[4],inactive
OCC(O)CO,Potency,[5],inactive
same,Potency,[2],inactive
same,Potency,[3],inactive
same,Potency,[4],inactive
CCN(CC)N=O,Potency,[5],inactive
same,Potency,[2],inactive
same,Potency,[3],inactive
same,Potency,[4],inactive
O=C(Nc1ccc(Br)cc1)c1cc(Br)cc(Br)c1O,Potency,[2],inactive
same,Potency,[3],inactive
same,Potency,[4],inactive
CCC(CC)Nc1c([N+](=O)[O-])cc(C)c(C)c1[N+](=O)[O-],Potency,[2],inactive
NNC(=S)NN,Potency,[2],inactive
C#CCOS(=O)OC1CCCCC1Oc1ccc(C(C)(C)C)cc1 (stereo not given),Potency,[3],13.7 µM (active) and 15.4 µM (active)
same,Potency,[4],inactive
Cc1ccc(OP(=O)(Oc2ccc(C)cc2)Oc2ccc(C)cc2)cc1,Potency,[5],inactive
same,Potency,[2],inactive
same,Potency,[3],inactive
same,Potency,[4],inactive
C=C(C)[C@H]1Cc2c(ccc3c2O[C@@H]2COc4cc(OC)c(OC)cc4[C@@H]2C3=O)O1,Potency,[5],inactive
same,Potency,[4],inactive
same,Potency,[10],0.081 µM (active)
same,Potency,[6],inactive
same,Potency,[7],0.0361 µM (active)
CCCCC(CC)COC(=O)Cl (stereo not given),Potency,[1],inactive
same,Potency,[2],inactive
same,Potency,[3],inactive
same,Potency,[4],inactive
Cc1ccc(N)c(N)c1,Potency,[2],inactive
same,Potency,[3],inactive
same,Potency,[4],1.54 µM (active) and 1.22 µM (active)
N#Cc1cc(Br)c(O)c(Br)c1,Potency,[1],inactive
same,Potency,[2],inactive
same,Potency,[3],inactive
same,Potency,[4],inactive
